About 79,000 compounds went through this panel and 15% of them were active in at least one assay; those are over-represented in the sample as a whole. The source made the active and inactive calls. Cut-off read from the data, not from the text of the source: active = growth inhibition above about 70%; inactive = the rest.
Key:
[1] = NCI Yeast Anticancer Drug Screen. Data for the rad52 strain (AID 147);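 note: 0% = growth of vehicle-treated control cultures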; settings: S. cerevisiae rad52 mutant growth inhibition, hits give high values
How it was run: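 Compounds are applied to a genetically defined yeast strain lacking normal DNA damage repair, and inhibition of growth is expressed relative to cultures given vehicle only.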

[2] = NCI Yeast Anticancer Drug Screen. Data for the wt1 strain (AID 149);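 note: 0% = growth of vehicle-treated wt1 cultures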; settings: S. cerevisiae wt1 strain (SPY 50644) growth inhibition, hits give high values
How it was run: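 wt1 strain grown with compound or vehicle; inhibition taken from the growth difference.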

[3] = NCI Yeast Anticancer Drug Screen. Data for the rad50EPP+ strain (AID 151);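 note: 0% = growth of vehicle-treated control cultures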; settings: S. cerevisiae rad50 mutant strain, hits give high values
How it was run: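 Compounds were applied to the rad50EPP+ yeast strain, which bears a defined DNA repair alteration, and growth inhibition was determined relative to vehicle-treated cultures.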

[4] = NCI Yeast Anticancer Drug Screen. Data for the mgt1 strain (AID 153); settings: S. cerevisiae mgt1 mutant growth inhibition, hits give high values
How it was run: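 Strain: mgt1 yeast, one of a set carrying defined DNA damage repair or cell cycle control alterations. Compound-treated growth compared with vehicle.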

[5] = NCI Yeast Anticancer Drug Screen. Data for the rad50 strain (AID 155);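 note: 0% = growth of vehicle-only cultures of the same strain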; settings: S. cerevisiae rad50 strain growth inhibition, hits give high values
How it was run: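 DNA repair mutant yeast, compound exposure, growth read-out; inhibition is taken relative to vehicle.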

[6] = NCI Yeast Anticancer Drug Screen. Data for the mec2-1 strain (AID 157); settings: S. cerevisiae mec2-1 strain, hits give high values
How it was run: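 Strain: mec2-1 (DNA repair/cell cycle alteration). Compound exposure, then growth measured; inhibition expressed relative to vehicle.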

[7] = NCI Yeast Anticancer Drug Screen. Data for the sgs1 mgt1 strain (AID 161);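 note: 0% = growth of cultures given vehicle only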; settings: S. cerevisiae sgs1 mgt1 strain, hits give high values
How it was run: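 Inhibition of yeast growth, normalised to vehicle-treated controls, is reported for a strain bearing genetic alterations in DNA damage repair.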

[8] = NCI Yeast Anticancer Drug Screen. Data for the CLN2oe strain (AID 163);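 note: 0% = growth of vehicle-only control cultures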; settings: S. cerevisiae CLN2oe strain, hits give high values
How it was run: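 Growth of a genetically modified yeast strain is measured after compound exposure and compared with cultures given vehicle alone.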

[9] = NCI Yeast Anticancer Drug Screen. Data for the cln2 rad14 strain (AID 165);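 note: 0% = growth equal to vehicle treated cultures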; settings: S. cerevisiae cln2 rad14 strain, hits give high values
How it was run: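 Compounds are applied to the cln2 rad14 yeast strain, and growth is then compared with that of vehicle-treated cultures to give inhibition.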

[10] = NCI Yeast Anticancer Drug Screen. Data for the bub3 strain (AID 167); settings: S. cerevisiae bub3 mutant strain, hits give high values
How it was run: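 In this screen, a yeast mutant lacking normal mitotic checkpoint function is challenged with compound. Relative growth versus vehicle gives the inhibition value.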

[11] = NCI Yeast Anticancer Drug Screen. Data for the wt2 strain (AID 169);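 note: 0% = growth of vehicle-treated yeast cultures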; settings: S. cerevisiae wt2 strain growth inhibition, hits give high values
How it was run: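 This strain belongs to a panel of yeast strains with defined genetic alterations in DNA damage repair or cell cycle control. Compounds are applied, and growth inhibition is measured against vehicle-treated cultures.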

[12] = NCI Yeast Anticancer Drug Screen. Data for the mlh1 strain (AID 171);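 note: 0% = growth of vehicle-treated control cultures of the same strain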; settings: S. cerevisiae mlh1 strain growth inhibition, hits give high values
How it was run: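 Growth of the mutant yeast strain after compound exposure, expressed as inhibition relative to vehicle-only controls.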

[13] = NCI Yeast Anticancer Drug Screen. Data for the sgs1 strain (AID 173);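 note: 0% = growth of vehicle-only control cultures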; settings: S. cerevisiae sgs1 mutant, hits give high values
How it was run: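 Growth of a yeast strain bearing a defined genetic alteration is measured after compound treatment. Inhibition is expressed relative to vehicle-only controls.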

[14] = NCI Yeast Anticancer Drug Screen. Data for the mlh1 rad18 strain (AID 175); settings: S. cerevisiae mlh1 rad18 strain growth inhibition, hits give high values
How it was run: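 Read-out is yeast growth inhibition, calculated against vehicle-only controls. The compound was applied to a strain engineered with DNA damage repair alterations.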

[15] = NCI Yeast Anticancer Drug Screen. Data for the rad18 strain (AID 177); settings: S. cerevisiae rad18 mutant growth inhibition, hits give high values
How it was run: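 Growth of the mutant yeast strain after compound exposure, normalised to vehicle-only cultures.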

[16] = NCI Yeast Anticancer Drug Screen. Data for the rad14 strain (AID 159);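 note: 0% = growth of vehicle-treated control cultures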; settings: S. cerevisiae rad14 strain growth inhibition, hits give high values
How it was run: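 DNA repair-defective yeast, compound-exposed; % growth inhibition derived by comparison with vehicle-treated controls.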

[17] = at 5.0 µM (retest, dose inferred, filed as 0.5)
[18] = at 50.0 µM (retest, dose inferred, filed as 5.0)

Measured: growth inhibition

CC(C)c1cc(C(C)C)c(O)c(C([O-])[O-])c1.CC(C)c1cc(C(C)C)c(O)c(C([O-])[O-])c1.CC(C)c1cc(C(C)C)c(O)c(C([OH2+])[OH2+])c1.CC(C)c1cc(C(C)C)c(O)c(C([OH2+])[OH2+])c1.[Cu+2].[Cu+2].[OH3+].[OH3+]
inactive: [1]; at 1.2 µM 5% | [1]; at 3.7 µM 12% | [1]; at 11.0 µM 26% | [1]; at 33.0 µM 61% | [2]; at 1.2 µM -2% | [2]; at 3.7 µM 4% | [2]; at 11.0 µM 20% | [2]; at 33.0 µM 35% | [2]; at 100.0 µM 67% | [3]; at 1.2 µM 1% | [3]; at 3.7 µM 0% | [3]; at 11.0 µM 4% | [3]; at 33.0 µM 11% | [3]; at 100.0 µM 21% | [4]; at 1.2 µM -2% | [4]; at 3.7 µM 6% | [4]; at 11.0 µM 18% | [4]; at 33.0 µM 56% | [5]; at 1.2 µM 5% | [5]; at 3.7 µM 8% | [5]; [17] 5% | [5]; at 11.0 µM 21% | [5]; at 33.0 µM 65% | [5]; [18] 31% | [5]; at 50.0 µM 39.8% | [6]; at 1.2 µM 7% | [6]; at 3.7 µM 18% | [6]; [17] 1% | [6]; at 11.0 µM 36% | [6]; at 33.0 µM 52% | [6]; [18] 27% | [6]; at 50.0 µM 38.1% | [7]; [17] -9% | [7]; [18] 40% | [7]; at 50.0 µM 43% | [8]; at 1.2 µM 3% | [8]; at 3.7 µM 9% | [8]; at 11.0 µM 34% | [8]; at 33.0 µM 58% | [9]; [17] 3% | [9]; [18] 12% | [9]; at 50.0 µM 53.2% | [10]; at 1.2 µM 1% | [10]; at 3.7 µM 9% | [10]; [17] 4% | [10]; at 11.0 µM 19% | [10]; at 33.0 µM 47% | [10]; [18] 1% | [11]; at 1.2 µM -4% | [11]; at 3.7 µM -2% | [11]; at 11.0 µM 32% | [12]; at 1.2 µM 2% | [12]; at 3.7 µM 15% | [12]; at 11.0 µM 29% | [12]; at 33.0 µM 60% | [13]; at 1.2 µM -11% | [13]; at 3.7 µM -19% | [13]; at 11.0 µM 27% | [14]; [17] -12% | [14]; [18] 59% | [14]; at 50.0 µM 38.2% | [15]; at 1.2 µM 2% | [15]; at 3.7 µM 10% | [15]; at 11.0 µM 34% | [15]; at 33.0 µM 57%
active: [1]; at 100.0 µM 92% | [4]; at 100.0 µM 91% | [5]; at 100.0 µM 94% | [6]; at 100.0 µM 76% | [8]; at 100.0 µM 83% | [10]; at 50.0 µM 96.7% | [10]; at 100.0 µM 70% | [11]; at 33.0 µM 70% | [11]; at 100.0 µM 93% | [12]; at 100.0 µM 93% | [13]; at 33.0 µM 78% | [13]; at 100.0 µM 93% | [15]; at 100.0 µM 87%

NC(=NCc1ccccc1)N/N=C\c1ccnc2ccccc12
active: [7]; [18] 75% | [8]; at 100.0 µM 70%
inactive: [1]; at 1.2 µM 0% | [1]; at 3.7 µM -3% | [1]; at 11.0 µM 0% | [1]; at 33.0 µM 0% | [1]; at 100.0 µM 32% | [2]; at 1.2 µM -1% | [2]; at 3.7 µM -1% | [2]; at 11.0 µM -2% | [2]; at 33.0 µM 0% | [2]; at 100.0 µM 2% | [3]; at 1.2 µM -2% | [3]; at 3.7 µM 0% | [3]; at 11.0 µM 1% | [3]; at 33.0 µM 1% | [3]; at 100.0 µM 4% | [5]; at 1.2 µM 1% | [5]; at 3.7 µM 2% | [5]; [17] -2% | [5]; at 11.0 µM 4% | [5]; at 33.0 µM 7% | [5]; [18] 46% | [5]; at 50.0 µM 36% | [5]; at 100.0 µM 39% | [6]; at 1.2 µM -1% | [6]; at 3.7 µM 0% | [6]; [17] 2% | [6]; at 11.0 µM -1% | [6]; at 33.0 µM 7% | [6]; [18] 56% | [6]; at 50.0 µM 48.8% | [6]; at 100.0 µM 27% | [16]; at 1.2 µM 0% | [16]; at 3.7 µM 3% | [16]; at 11.0 µM 12% | [16]; at 33.0 µM 36% | [16]; at 100.0 µM 61% | [7]; [17] -6% | [7]; at 50.0 µM 66.3% | [8]; at 1.2 µM -6% | [8]; at 3.7 µM -6% | [8]; at 11.0 µM 1% | [8]; at 33.0 µM 22% | [9]; [17] 9% | [9]; [18] 62% | [9]; at 50.0 µM 21.1% | [10]; at 1.2 µM 0% | [10]; at 3.7 µM 0% | [10]; [17] -5% | [10]; at 11.0 µM 1% | [10]; at 33.0 µM 13% | [10]; [18] 60% | [10]; at 50.0 µM 22.4% | [10]; at 100.0 µM 56% | [11]; at 1.2 µM -2% | [11]; at 3.7 µM -3% | [11]; at 11.0 µM -1% | [11]; at 33.0 µM -1% | [11]; at 100.0 µM 38% | [12]; at 1.2 µM -2% | [12]; at 3.7 µM -1% | [12]; at 11.0 µM 2% | [12]; at 33.0 µM 10% | [12]; at 100.0 µM 52% | [13]; at 1.2 µM -1% | [13]; at 3.7 µM 0% | [13]; at 11.0 µM 1% | [13]; at 33.0 µM 13% | [13]; at 100.0 µM 61% | [14]; [17] 3% | [14]; [18] -21% | [14]; at 50.0 µM 44.4% | [15]; at 1.2 µM -2% | [15]; at 3.7 µM -3% | [15]; at 11.0 µM 0% | [15]; at 33.0 µM 5% | [15]; at 100.0 µM 28%
